PubChem BioAssay AID652010 (The Scripps Research Institute Molecular Screening Center, 2013)
Hit rate of the full screen: of about 370,000 compounds, about 4,100 (1.1%) were called active.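 Rule for the calls: active = inhibition above the mean over all tested compounds plus 3 SD (cut at about 3.6% in these data); inactive = the rest.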 What follows is part of a selection rich in actives, with near analogues and random picks from the rest.

Assay: DAX1 (NR0B1) inhibitors on StAR promoter, primary screen, cell-based, luminescence, SF-1 (NR5A1), full-length DAX-1 (AID 652010);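 note: 0% = DAX-1 cells with DMSO and 100% = cells lacking DAX-1 with DMSO; higher inhibition means more luminescence from relief of DAX-1 repression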
Conditions: HEK293T StAR-luciferase reporter, SF-1/DAX-1 repression relief; at 6.8 µM; active compounds read high

Row | SMILES | inhibition
1 | COC(=O)[C@]12C[C@H](CC(=O)N3CCN(C(=O)C4CC4)CC3)C(=O)N(CCC3=CCCCC3)C1=C[C@H](C(C)C)O[C@@H]2C1CC1 | -0.81% (inactive)
2 | CC(=O)OC12CCCN(C1)/C(=C/c1ccncc1)C2 (stereo unspecified) | 0.29% (inactive)
3 | C[C@H]1CCC/C=C/C(=O)c2c(O)cc(O)cc2CC(=O)O1 | -6.29% (inactive)
4 | COc1ccc(CNC(=O)c2cc(C(=O)C3CC3)c[nH]2)cc1 | -2.24% (inactive)
5 | CCOC(=O)C1=C(C)NC2=C(C(=O)CC(C)(C)C2)C1c1ccc2c(c1)OCO2 (stereo unspecified) | -0.98% (inactive)
6 | O=c1[nH]c(-c2ccccc2)cn1C1CCN(Cc2ccc(-c3nc4ccc(F)cc4nc3-c3ccccc3)cc2)CC1 | -0.54% (inactive)
7 | O=C(NCCc1ccccc1)c1c[nH]c2ccc(F)cc2c1=O | -0.4% (inactive)
8 | CC(C)C[C@H]1CN([C@@H](CC(C)C)CN2CCC[C@@H]2CN2C(=O)C(=O)NC[C@@H]2Cc2ccccc2)C(=O)C(=O)N1CCc1ccccc1 | -1.31% (inactive)
9 | S=C(NN=Cc1ccccn1)Nc1ccccn1 | 3.77% (active)
10 | N#Cc1ccc(CSc2nnc3ccccn23)cc1 | -0.37% (inactive)
11 | COc1cc(OC)c(C(=O)N2CCCC2)cc1OC | -0.07% (inactive)
12 | CCOc1ccc(NC(=O)C2CCCN(C(=O)Nc3ccccc3)C2)cc1 (stereo unspecified) | -0.8% (inactive)
13 | C=CCN1C(=O)[C@@H](CC(=O)N2CCN(C(=O)OCC)CC2)[C@]2(C(=O)OCC)CCCCC/C=C/12 | 1.04% (inactive)
14 | CCOc1cccc(/C=C/c2ccc3ccccc3n2)c1OC(C)=O | 5.71% (active)
15 | COc1ccc(-c2c(NC(=O)c3ccco3)oc3ccc(Cl)cc3c2=O)cc1 | -0.46% (inactive)
16 | Cc1ccccc1Nc1nc(N)nc(CSc2nnc3ccccn23)n1 | 0.79% (inactive)
17 | O=C(CSc1nc2ccccc2n1Cc1ccccc1)NNC(=S)Nc1ccccc1 | -1.17% (inactive)
18 | C=CCN(C)CC#Cc1ccccc1 | 1.58% (inactive)
19 | CC(=O)N1CCc2cc(S(=O)(=O)NCCC(=O)N3CCCC3)ccc21 | -1.5% (inactive)
20 | CCn1c(SCC(C)=O)nc2sc3c(c2c1=O)CCCC3 | -0.04% (inactive)
21 | COCCCNC(=O)c1ccc(CNS(=O)(=O)c2ccc(NC(C)=O)cc2)cc1 | -0.22% (inactive)
22 | COc1ccc(S[C@]2(C(=O)N(C)C)CC(=O)N(c3ccc(OC)cc3)[C@@H]2c2ccc(OC)cc2)cc1 | -0.46% (inactive)
23 | C=CCn1c(SCC(=O)Nc2ccc(NC(C)=O)cc2)nc2sc(C)c(C)c2c1=O | 4.82% (active)

Row | SMILES | inhibition
24 | Cc1ccc(S(=O)(=O)N2CCN(C(=O)COC(=O)CNC(=O)c3ccc(C(C)(C)C)cc3)CC2)c(C)c1 | -0.26% (inactive)
25 | CCCN1C(=O)c2[nH]nc(-c3ccccc3)c2C1c1ccccc1 (stereo unspecified) | -1.18% (inactive)
26 | S=C(c1ccc(-c2ccccc2)o1)N1CCCCC1 | 5.8% (active)
27 | O=C(c1c[nH]c2ccccc12)N1CCC(Oc2cccnc2)CC1 | -0.43% (inactive)
28 | O=C(COc1ccc(Cl)cc1)N1CCN(S(=O)(=O)c2ccc(Cl)cc2)CC1 | -0.62% (inactive)
29 | CCN(CC)C(=O)CC[C@@H]1CC[C@]2(CCCN(S(=O)(=O)C3CCCCC3)C2)O1 | -1.81% (inactive)
30 | CSCCC(NC(=O)c1ccco1)C(=O)NCCc1ccc(F)cc1 (stereo unspecified) | 0.47% (inactive)
31 | COc1ccccc1C(=O)NCCC(=O)NCC(c1ccco1)N1CCCCC1 (stereo unspecified) | 0.45% (inactive)
32 | CC(C)CNC(=O)OCc1cn(Cc2ccc(F)cc2)nn1 | -0.13% (inactive)
33 | CN(CCc1ccccc1)c1ccc([N+](=O)[O-])cn1 | -0.34% (inactive)
34 | CSc1ccccc1NC(=O)c1cc(C2CC2)on1 | 3.85% (active)
35 | COC(=O)C[C@@H]1CC[C@@H]2[C@H](COc3ccc(NC(=O)c4cccc(F)c4)cc3C(=O)N2C)O1 | 0.44% (inactive)
36 | CCOc1ccc(NC(=O)COc2ccc(S(=O)(=O)N3CCCC3)cc2)cc1 | -0.61% (inactive)
37 | CC1CCCN(c2cccc3c2S(=O)(=O)N(Cc2ccc(F)cc2)[C@@H](C)[C@H](c2ccccc2)O3)C1 (stereo partly specified) | 1.64% (inactive)
38 | CCC(=O)Nc1ccc2c(c1)C(=O)N(C)[C@@H]1CC[C@@H](CC(=O)NCCc3ccccc3)O[C@H]1CO2 | 0.25% (inactive)
39 | O=C(N[C@H](Cc1ccccc1)C(=O)N1CCCN(Cc2cccs2)CC1)[C@H]1O[C@@H](n2ccc(=O)[nH]c2=O)[C@H](O)[C@@H]1O | 1.64% (inactive)
40 | O=C(NCC(=O)N1CCCCCCC1)c1ccccc1Cl | -0.28% (inactive)
41 | CCCCCCCCNS(=O)(=O)/C=C/c1cc(C)ccc1CNC(=O)OC(C)(C)C | -1.91% (inactive)
42 | O=C(c1ccc(Cl)c(S(=O)(=O)N2CCCCC2)c1)N1CCCCCC1 | -3.11% (inactive)
43 | O=C(O)C1C2C=CC(O2)C1C(=O)Nc1ccccn1 (stereo unspecified) | 0.46% (inactive)
44 | O=C(NC1CCC1)c1ccc(C#CC2CC2)cn1 | 3.08% (inactive)
45 | CN(C(=O)COC(=O)c1cc(=O)[nH]c2ccccc12)C1CCCCC1 | 3.03% (inactive)
46 | O=S1(=O)c2c(NCc3ccco3)cccc2Oc2ccccc2CN1Cc1cn(Cc2cccc(C(F)(F)F)c2)nn1 | -0.91% (inactive)

Row | SMILES | inhibition
47 | CNc1ccc([N+](=O)[O-])cc1C(=O)O | 0.42% (inactive)
48 | O=CN1CCN(C(=O)c2ccc(Br)o2)CC1 | -0.07% (inactive)
49 | O=S(=O)(Nc1ccc2nc(N3CCOCC3)sc2c1)c1ccccc1 | 4.19% (active)
50 | Clc1ccc(C(Cn2ccnc2)OCc2ccsc2Cl)c(Cl)c1 (stereo unspecified) | -1.62% (inactive)
51 | COc1ccc(-c2ccc(CN3C(CC(C)C)C(=O)N(Cc4cn(CC5CCCCC5)nn4)CCS3(=O)=O)cc2)cn1 (stereo unspecified) | 3.92% (active)
52 | COc1ccccc1-c1cc(C(=O)N2CCCCC2)no1 | 9.11% (active)
53 | COc1ccccc1OCc1nc2ccccc2s1 | 4.19% (active)
54 | Cc1sc(NC(=O)c2ccc3ncsc3c2)c(C(N)=O)c1C | 10.2% (active)
55 | CCCC[C@H](C(=O)N(CC)c1ccccc1)[C@@H](O)c1ccc2ccccc2c1 | -1.35% (inactive)
56 | Cc1ccc(/C=C2\CCn3c2nc2cc(C(=O)O)ccc2c3=O)c(C)c1 | -0.46% (inactive)
57 | Cc1cc2oc(C(=O)Nc3c(C)n(C)n(-c4ccccc4)c3=O)c(C)c2cc1Cl | -0.22% (inactive)
58 | CCOC(=O)N1CCN(C(=O)C[C@H]2C[C@@]3(C(=O)OC)C(=C[C@H](C4CCCC4)O[C@@H]3C)N(Cc3ccccc3)C2=O)CC1 | -0.29% (inactive)
59 | CC(C)CNS(=O)(=O)CC1NCCc2ccccc21 (stereo unspecified) | -0.78% (inactive)
60 | CCCC(=O)C1=C(N(C)c2ccccc2)CC(C)(C)C(C(=O)OC)C1=O (stereo unspecified) | 0.24% (inactive)
61 | O=C(Nc1ccccc1)Nc1nc2ccccc2s1 | 9.89% (active)
62 | Cc1ccc(NC(=O)N2c3ccccc3SC2c2ccco2)c(C)c1 (stereo unspecified) | -1.05% (inactive)
63 | COc1ccc(CSc2nnc(-c3cccc(C)c3)n2C)cc1 | -0.99% (inactive)
64 | Cc1ccc(C(=O)O/N=C(\N)c2ccccn2)cc1Cl | 1.79% (inactive)
65 | COC1=C[C@H](C(=O)NCCNC(C)=O)[C@H](C)[C@@H](c2ccccc2)CC1=O | 0.48% (inactive)
66 | COc1ccc2nc(SCc3ccccc3)nc(C)c2c1 | 5.06% (active)
67 | COc1ccc(CNC(=O)COc2ccccc2C(=O)c2cnn(-c3ccccc3)c2)cc1OC | 4% (active)
68 | Brc1ccc2nc(-c3ccccc3)c(Cc3ccccc3)n2c1 | 0.67% (inactive)
69 | Cc1ccc(NNC(=O)C2CCC2)cc1C | 0.22% (inactive)

Row | SMILES | inhibition
70 | COc1cc(Cl)ccc1OCc1cc(C(=O)N2CC[C@@H]3CCCC[C@H]3C2)no1 | 3.53% (inactive)
71 | COC(=O)C1=C(C)N(Cc2cccc(C(F)(F)F)c2)C(=NCc2ccccc2)NC1c1ccccc1C(F)(F)F (stereo unspecified) | -0.23% (inactive)
72 | C[C@@H](NC(=O)c1ccccc1OCC(=O)Nc1ccc(I)cc1)C(=O)N(C)Cc1ccccc1 | -1.33% (inactive)
73 | CSCCC(NC(=O)c1ccco1)C(=O)Nc1cc(C)ccn1 (stereo unspecified) | 11% (active)
74 | COc1ccc(N2CCN(CCNS(=O)(=O)c3ccc(C(C)(C)C)cc3)CC2)cc1 | -0.04% (inactive)
75 | CCOc1cc(/C=N/O)ccc1OCc1ccccc1F | 0.47% (inactive)
76 | CC(C)(C)c1ccc(/C=C/C(=O)Nc2ncccn2)cc1 | 3.9% (active)
77 | CCOC(=O)c1csc(NC(=O)C2CCCN(S(=O)(=O)c3ccc(Cl)s3)C2)n1 (stereo unspecified) | -2.18% (inactive)
78 | C=CCN1C(=O)[C@H](CC(=O)N2CCN(C(=O)OCC)CC2)[C@@]2(C(=O)OCC)CCCC=C12 | -0.21% (inactive)
79 | C[C@H](C(=O)N(C)c1ccccc1)[C@@H](O)c1ccc2ccccc2c1 | 0.19% (inactive)
80 | COc1ccc2cc(CCl)c(Cl)nc2c1 | -0.14% (inactive)
81 | O=C(NC(=S)Nc1ccccc1C(=O)O)c1ccc(-c2ccc(Br)cc2)o1 | -0.57% (inactive)
82 | O=C(NCCc1ccc(F)cc1)c1ccc2nccnc2c1 | 7.15% (active)
83 | COc1cccc(CNC(=O)CNS(=O)(=O)c2ccc3nc(C)sc3c2)c1OC | -0.3% (inactive)
84 | Cc1ccc(N/N=C2\COC(C)(C)CC2=O)cc1 | -0.09% (inactive)
85 | CCN(CC)C(=O)CC[C@H]1CC[C@]2(CCCN(Cc3ccc(Cl)cc3)C2)O1 | -0.32% (inactive)
86 | Cc1ccc(-c2nc3ccccc3[nH]2)cc1N | 6.54% (active)
87 | CCOC(=O)c1cccc(NC(=O)CN(C)S(=O)(=O)c2ccc(-c3cocn3)s2)c1 | -0.38% (inactive)
88 | Cc1nn(-c2ccc([N+](=O)[O-])cc2)c(N)c1-c1ccccc1 | 4.84% (active)
89 | COc1ccc(CNC(=O)CSc2n[nH]c(N)n2)cc1OC | -0.05% (inactive)
90 | CCOC(=O)c1c(C)[nH]c(C2=NNC(=NC(C)COC)SC2)c1C (stereo unspecified) | 4.39% (active)
91 | O=C(CNC(=O)c1ccc2ccccc2c1)Nc1ncccc1O | 1.3% (inactive)
